The supplement of paper PMC10849652
The full data set covers some 7,900 targets. This sample favours those with a hit. About 0.6% of all pairs of compound and target were hits.

compound: C1=CC(=CC=C1C2=NC3=C(N2)C=C(C=C3)C(=O)N)OC4=CC=C(C=C4)Cl; assay: log2 fold change, soluble protein after heating vs DMSO (PISA); higher = thermal stabilisation; K562 cells, 10 uM, 30 min; active = over 0.2 and 3.5 SD of the protein, either way, in both replicates (recomputed)
Method in brief: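 Soluble protein was defined as the supernatant after 21,000xg for 90 min. It came from K562 cells at 2×10^6 cells/mL given 10 μM compound for 30 min, heated in aliquots for 3 min across 48°C-58°C, pooled, and extracted in PBS with 0.5% NP-40 at 4°C, and was quantified by TMTpro 16plex LC-MS/MS with equalised channel sums. Thermal stability against control samples, from duplicates, is reported as log2 fold change.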

UniProt Q00577, sequence (Q00577 whole entry, looked up): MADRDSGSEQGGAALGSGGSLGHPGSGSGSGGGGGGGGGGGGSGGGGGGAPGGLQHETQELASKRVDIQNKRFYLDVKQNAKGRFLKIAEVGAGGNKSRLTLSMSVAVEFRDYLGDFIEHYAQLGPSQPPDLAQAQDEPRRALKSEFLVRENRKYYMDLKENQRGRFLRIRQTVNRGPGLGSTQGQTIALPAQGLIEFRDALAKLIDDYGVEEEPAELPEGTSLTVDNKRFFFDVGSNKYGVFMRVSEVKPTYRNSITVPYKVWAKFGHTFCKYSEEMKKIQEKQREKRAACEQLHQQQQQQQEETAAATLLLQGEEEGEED
UniProt Q9H300, sequence (Q9H300 whole entry, looked up): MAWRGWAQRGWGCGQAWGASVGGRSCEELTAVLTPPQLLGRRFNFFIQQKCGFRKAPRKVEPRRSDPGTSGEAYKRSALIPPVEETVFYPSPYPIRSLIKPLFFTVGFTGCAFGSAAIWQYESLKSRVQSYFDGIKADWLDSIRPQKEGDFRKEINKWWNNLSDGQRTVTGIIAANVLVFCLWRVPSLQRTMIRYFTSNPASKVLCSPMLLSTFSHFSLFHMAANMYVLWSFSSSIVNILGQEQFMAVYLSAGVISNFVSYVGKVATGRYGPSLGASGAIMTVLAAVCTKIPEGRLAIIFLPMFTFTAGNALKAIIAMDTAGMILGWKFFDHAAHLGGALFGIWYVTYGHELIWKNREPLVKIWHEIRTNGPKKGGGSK
UniProt Q13362, sequence (Q13362 whole entry, looked up): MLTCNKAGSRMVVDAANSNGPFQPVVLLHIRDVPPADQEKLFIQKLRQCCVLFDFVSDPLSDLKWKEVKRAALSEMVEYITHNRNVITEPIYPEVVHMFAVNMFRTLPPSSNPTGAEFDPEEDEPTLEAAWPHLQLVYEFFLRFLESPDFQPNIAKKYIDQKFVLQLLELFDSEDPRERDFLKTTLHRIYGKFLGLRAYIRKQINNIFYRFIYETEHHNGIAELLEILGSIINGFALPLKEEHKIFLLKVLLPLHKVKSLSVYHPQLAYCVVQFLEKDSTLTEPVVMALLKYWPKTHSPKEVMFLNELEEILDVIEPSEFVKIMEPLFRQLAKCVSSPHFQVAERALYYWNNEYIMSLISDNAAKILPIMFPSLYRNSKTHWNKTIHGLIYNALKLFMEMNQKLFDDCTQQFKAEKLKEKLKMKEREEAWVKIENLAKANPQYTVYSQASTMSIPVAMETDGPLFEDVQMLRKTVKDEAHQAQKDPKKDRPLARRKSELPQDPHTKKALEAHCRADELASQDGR
UniProt Q9UHX1, sequence (Q9UHX1 whole entry, looked up): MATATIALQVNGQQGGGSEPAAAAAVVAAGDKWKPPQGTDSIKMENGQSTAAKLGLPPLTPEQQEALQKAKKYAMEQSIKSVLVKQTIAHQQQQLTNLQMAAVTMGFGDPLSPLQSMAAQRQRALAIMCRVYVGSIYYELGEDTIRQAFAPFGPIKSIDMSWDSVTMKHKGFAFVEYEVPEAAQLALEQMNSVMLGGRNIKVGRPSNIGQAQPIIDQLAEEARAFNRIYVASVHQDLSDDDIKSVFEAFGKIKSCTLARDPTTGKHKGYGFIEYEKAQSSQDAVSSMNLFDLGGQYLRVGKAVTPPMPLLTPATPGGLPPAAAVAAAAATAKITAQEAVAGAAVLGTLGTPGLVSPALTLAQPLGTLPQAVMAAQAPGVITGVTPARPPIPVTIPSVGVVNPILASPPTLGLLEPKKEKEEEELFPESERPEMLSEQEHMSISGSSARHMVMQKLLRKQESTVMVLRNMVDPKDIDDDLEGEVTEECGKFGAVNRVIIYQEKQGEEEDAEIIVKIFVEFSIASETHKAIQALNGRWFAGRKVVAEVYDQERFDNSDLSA
UniProt O43242, sequence (O43242 whole entry, looked up): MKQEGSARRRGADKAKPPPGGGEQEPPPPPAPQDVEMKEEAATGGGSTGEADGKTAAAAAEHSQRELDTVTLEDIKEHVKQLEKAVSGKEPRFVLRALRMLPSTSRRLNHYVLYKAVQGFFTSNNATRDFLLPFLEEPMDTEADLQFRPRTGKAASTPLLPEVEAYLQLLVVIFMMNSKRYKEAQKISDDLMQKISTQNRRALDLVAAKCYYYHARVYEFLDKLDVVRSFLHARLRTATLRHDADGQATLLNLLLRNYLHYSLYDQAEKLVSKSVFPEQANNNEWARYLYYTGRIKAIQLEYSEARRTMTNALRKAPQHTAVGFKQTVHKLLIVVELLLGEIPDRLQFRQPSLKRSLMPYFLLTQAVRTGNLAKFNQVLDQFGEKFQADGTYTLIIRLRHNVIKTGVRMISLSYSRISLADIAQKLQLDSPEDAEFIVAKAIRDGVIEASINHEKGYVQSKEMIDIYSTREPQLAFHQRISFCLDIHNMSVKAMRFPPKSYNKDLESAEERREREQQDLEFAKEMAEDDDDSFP
UniProt P28070, sequence (P28070 whole entry, looked up): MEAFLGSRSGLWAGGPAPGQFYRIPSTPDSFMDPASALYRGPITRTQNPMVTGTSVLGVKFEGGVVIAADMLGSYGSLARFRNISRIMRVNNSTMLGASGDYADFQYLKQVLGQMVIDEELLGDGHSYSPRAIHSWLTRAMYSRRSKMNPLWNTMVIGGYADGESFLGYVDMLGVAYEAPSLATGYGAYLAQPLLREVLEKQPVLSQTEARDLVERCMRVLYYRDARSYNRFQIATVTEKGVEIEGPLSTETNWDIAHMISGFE
UniProt P46019, sequence (P46019 whole entry, looked up): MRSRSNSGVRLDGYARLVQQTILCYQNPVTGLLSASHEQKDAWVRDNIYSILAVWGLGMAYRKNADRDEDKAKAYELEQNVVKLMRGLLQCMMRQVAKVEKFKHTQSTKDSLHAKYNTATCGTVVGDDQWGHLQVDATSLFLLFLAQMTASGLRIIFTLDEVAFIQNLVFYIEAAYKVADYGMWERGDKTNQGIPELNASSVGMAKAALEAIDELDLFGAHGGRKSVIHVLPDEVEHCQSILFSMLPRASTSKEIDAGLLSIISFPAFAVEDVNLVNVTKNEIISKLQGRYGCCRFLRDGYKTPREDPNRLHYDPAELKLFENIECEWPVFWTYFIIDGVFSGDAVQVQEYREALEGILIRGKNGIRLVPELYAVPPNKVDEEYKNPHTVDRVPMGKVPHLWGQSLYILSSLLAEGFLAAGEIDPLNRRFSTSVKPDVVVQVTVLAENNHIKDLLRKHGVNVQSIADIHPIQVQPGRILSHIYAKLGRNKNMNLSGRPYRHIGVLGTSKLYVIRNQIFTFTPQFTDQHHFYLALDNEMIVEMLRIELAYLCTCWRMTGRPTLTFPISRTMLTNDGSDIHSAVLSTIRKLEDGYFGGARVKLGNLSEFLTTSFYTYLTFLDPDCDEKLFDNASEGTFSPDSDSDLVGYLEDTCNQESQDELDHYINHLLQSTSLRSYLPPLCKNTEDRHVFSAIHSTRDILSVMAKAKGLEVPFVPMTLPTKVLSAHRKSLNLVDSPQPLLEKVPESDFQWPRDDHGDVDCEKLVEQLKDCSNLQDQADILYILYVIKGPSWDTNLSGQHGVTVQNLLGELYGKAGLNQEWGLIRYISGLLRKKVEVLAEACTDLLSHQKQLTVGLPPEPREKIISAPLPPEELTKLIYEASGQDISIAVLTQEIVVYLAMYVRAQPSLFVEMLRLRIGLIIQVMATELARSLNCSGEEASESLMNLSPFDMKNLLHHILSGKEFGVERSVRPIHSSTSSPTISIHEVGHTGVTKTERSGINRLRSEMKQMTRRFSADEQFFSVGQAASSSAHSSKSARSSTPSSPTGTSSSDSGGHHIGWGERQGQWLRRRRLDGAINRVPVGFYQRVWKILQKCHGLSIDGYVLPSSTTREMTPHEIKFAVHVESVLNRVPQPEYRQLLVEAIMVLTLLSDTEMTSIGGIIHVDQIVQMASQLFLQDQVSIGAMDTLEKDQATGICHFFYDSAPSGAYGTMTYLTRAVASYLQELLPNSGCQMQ
UniProt O60256, sequence (O60256 whole entry, looked up): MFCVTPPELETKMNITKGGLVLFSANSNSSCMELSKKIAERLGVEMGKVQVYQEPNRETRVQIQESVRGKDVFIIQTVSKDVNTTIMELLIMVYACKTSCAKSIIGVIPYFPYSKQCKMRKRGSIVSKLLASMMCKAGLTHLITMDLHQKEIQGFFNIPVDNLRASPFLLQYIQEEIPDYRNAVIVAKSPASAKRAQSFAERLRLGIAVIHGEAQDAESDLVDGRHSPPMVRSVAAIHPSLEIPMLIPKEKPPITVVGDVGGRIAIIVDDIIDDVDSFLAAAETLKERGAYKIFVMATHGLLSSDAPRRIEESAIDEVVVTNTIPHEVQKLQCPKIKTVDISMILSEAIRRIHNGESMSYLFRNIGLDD
UniProt Q92968, sequence (Q92968 whole entry, looked up): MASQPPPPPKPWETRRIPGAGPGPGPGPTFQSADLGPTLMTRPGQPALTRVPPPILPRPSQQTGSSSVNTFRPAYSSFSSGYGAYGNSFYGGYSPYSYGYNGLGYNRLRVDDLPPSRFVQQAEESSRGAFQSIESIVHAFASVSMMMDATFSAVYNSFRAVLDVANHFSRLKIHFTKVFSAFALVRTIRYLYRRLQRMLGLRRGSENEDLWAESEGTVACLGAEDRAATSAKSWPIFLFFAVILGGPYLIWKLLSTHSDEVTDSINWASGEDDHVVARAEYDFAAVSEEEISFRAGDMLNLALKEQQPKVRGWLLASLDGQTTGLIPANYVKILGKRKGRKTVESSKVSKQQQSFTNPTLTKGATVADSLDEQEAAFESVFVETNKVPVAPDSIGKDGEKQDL

log2 fold change, inactive:
PSMD3 (UniProt O43242) 0.002
PARL (UniProt Q9H300) -0.011
PEX13 (UniProt Q92968) 0.009
PURA (UniProt Q00577) 0.101
PSMB4 (UniProt P28070) 0.001
PIK3CB (UniProt P42338) -0.022
PPP2R5C isoform 4 (UniProt Q13362) -0.025
PUF60 (UniProt Q9UHX1) 0.014
PRKACA (UniProt P17612) -0.016
PRPSAP2 (UniProt O60256) -0.028
PHKA2 (UniProt P46019) -0.008
PTPN12 (UniProt Q05209) 0.004
RAB11FIP1 (UniProt Q6WKZ4) -0.039
